The source of these data is PubChem BioAssay.

Assay [1] in a line: compound effects on lung adenocarcinoma cell viability – A549, calcein-AM fluorescence, 48 h, basal, profiling panel (AID 1162). Further: test concentration not given here. The following applies: higher = more signal.
Assay [2] in a line: compound effects on differentiated 3T3-L1 adipocyte viability – cell-based, 3T3-L1 adipocytes, calcein-AM fluorescence, 48 h, basal, profiling panel (AID 1163). Further: test concentration not given here. As to conditions: 3T3-L1 adipocytes viability, higher = more signal.
A short description of assay [3]: compound effects on hepatocellular carcinoma cell viability – HepG2, calcein-AM fluorescence, 48 h, basal, profiling panel (AID 1164). Further: test concentration not given here. The following applies: higher = more signal.
Assay [4] can be described thus: compound effects on multiple myeloma cell viability – MM1S, calcein-AM fluorescence, 48 h, basal, profiling panel (AID 1165).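 Further: viability of MM1S multiple myeloma cells under basal unstimulated conditions; test concentration not given here.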 The following applies: higher = more signal.
The nature of assay [5]: calcein-AM signal in unstimulated myeloma cells – cell-based, calcein-AM fluorescence, 48 h, PK04 Diversity Set, profiling panel (AID 1166).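 Further: cells grown under basal conditions without added stimulus; test concentration not given here.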 As to conditions: RPMI8226 myeloma viability, higher = more signal.
Assay [6] is described as follows: JC-1 mitochondrial signal, unstimulated HepG2 cells – cell-based, JC-1 fluorescence, 24 h, 100 nL compound, profiling panel (AID 1167). Further: test concentration not given here. As to conditions: HepG2 mitochondrial potential, higher = more signal.
Assay [7] can be described thus: JC-1 mitochondrial signal, unstimulated adipocytes – cell-based, JC-1 fluorescence, 3T3-L1 adipocytes, 24 h, 100 nL compound, profiling panel (AID 1168). Further: test concentration not given here. The following applies: JC-1 mitochondrial fluorescence, higher = more signal, called active from +8 up or from −8 down.
Assay [8] in a line: JC-1 mitochondrial signal, unstimulated myeloma cells – cell-based, JC-1 fluorescence, RPMI8226, 24 h, 100 nL compound, profiling panel (AID 1169). Further: test concentration not given here. As to conditions: JC-1 mitochondrial potential fluorescence, higher = more signal.
Assay [9] can be described thus: JC-1 mitochondrial signal, unstimulated MM1S myeloma – cell-based, JC-1 fluorescence, 24 h, 100 nL compound, profiling panel (AID 1170). Further: test concentration not given here. The following applies: MM1S mitochondrial potential, higher = more signal.
Assay [10] in a line: resazurin metabolic signal in A549 cells – cell-based, resazurin fluorescence, 24 h, PK04 Diversity Set, profiling panel (AID 1171). Further: test concentration not given here. The following applies: A549 viability, higher = more signal, called active from +8 up or from −8 down.
A short description of assay [11]: resazurin metabolic signal in HepG2 cells – cell-based, resazurin fluorescence, 24 h, PK04 Diversity Set, profiling panel (AID 1172). Further: test concentration not given here. The following applies: HepG2 viability, higher = more signal. In general terms: Alamar Blue is a resazurin reagent that responds to reducing activity.
Assay [12] in a line: budding yeast growth changes without added modifier – OD600, strain BY4716, 24 h, basal condition, primary screen (AID 1173). As to conditions: S. cerevisiae BY4716 growth, OD600, 24 h; higher = more signal, called active from +8 up or from −8 down.
Assay [13] can be described thus: viability profiling in MM1S myeloma cells – cell-based, resazurin fluorescence, basal, 24 h, PK04 Diversity Set, profiling panel (AID 1174). Further: test concentration not given here. The following applies: higher = more signal, called active from +8 up or from −8 down.
The target in assay [14] is Dihydroorotate dehydrogenase (quinone), mitochondrial (Plasmodium falciparum (isolate 3D7)) (UniProt Q08210). As to the kind of experiment: inhibition of P. falciparum DHODH – biochemical, C-terminal His tag, absorbance 600 nm, primary screen (AID 1175).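 Further: recombinant parasite enzyme with a five histidine tag at its C terminus; test concentration not given here.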 The following applies: PfDHODH enzyme, DCIP absorbance 600 nm; higher = more signal, called active from +8 up or from −8 down.

Assay [15] can be described thus: inhibition of PAO1 biofilm formation – strain PAO1, LB-PBS medium, absorbance 600 nm, primary screen (AID 1176). Further: test concentration not given here. The following applies: P. aeruginosa PAO1 growth/biofilm, A600, 12 h; higher = more signal.
A short description of assay [16]: growth modulation of vineyard yeast isolate – strain RM11-1a, OD600, basal, 24 h, primary screen (AID 1177).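 Further: cultures grown under basal conditions with no added stressor; test concentration not given here.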 The following applies: S. cerevisiae RM11-1a growth, OD600, 24 h; higher = more signal, called active from +8 up or from −8 down.
Assay [17] in a line: growth of efflux-deficient E. coli DRC39 – strain DRC39, OD650, 24 h, E. coli filamentation inducers, primary screen (AID 1178).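 Further: growth measured as culture turbidity by optical density at 650 nm; test concentration not given here.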 As to conditions: E. coli DRC39 acrAB, higher = more signal, called active from +8 up or from −8 down.
Assay [18] in a line: growth of efflux-deficient E. coli DRC39 – strain DRC39, OD650, 48 h, E. coli filamentation inducers, primary screen (AID 1179).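 Further: screen aims at cell division blockers that make cells filament.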 The following applies: E. coli DRC39 delta-acrAB growth, higher = more signal, called active from +8 up or from −8 down.
The nature of assay [19]: viability profiling in RPMI8226 myeloma cells – cell-based, resazurin fluorescence, basal, 24 h, PK04 Diversity Set, profiling panel (AID 1180).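 Further: RPMI8826 multiple myeloma cell line at 5000 cells per well; test concentration not given here.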 The following applies: higher = more signal.
For assay [20], the target named is E3 ubiquitin-protein ligase XIAP (Homo sapiens) (UniProt P98170). The experiment in a line: small molecules binding XIAP protein – biophysical, small-molecule microarray, fluorescence 635 nm, primary screen (AID 1181).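 Further: score merges 667 nm emission and signal to noise over triplicate slides.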 The following applies: higher = more signal.

Molecules are shown by their SMILES. Activity calls are given as the source filed them. Unless noted, how the calls were made is not given here.

Chain of E3 ubiquitin-protein ligase XIAP (Homo sapiens) (P98170 whole entry, looked up): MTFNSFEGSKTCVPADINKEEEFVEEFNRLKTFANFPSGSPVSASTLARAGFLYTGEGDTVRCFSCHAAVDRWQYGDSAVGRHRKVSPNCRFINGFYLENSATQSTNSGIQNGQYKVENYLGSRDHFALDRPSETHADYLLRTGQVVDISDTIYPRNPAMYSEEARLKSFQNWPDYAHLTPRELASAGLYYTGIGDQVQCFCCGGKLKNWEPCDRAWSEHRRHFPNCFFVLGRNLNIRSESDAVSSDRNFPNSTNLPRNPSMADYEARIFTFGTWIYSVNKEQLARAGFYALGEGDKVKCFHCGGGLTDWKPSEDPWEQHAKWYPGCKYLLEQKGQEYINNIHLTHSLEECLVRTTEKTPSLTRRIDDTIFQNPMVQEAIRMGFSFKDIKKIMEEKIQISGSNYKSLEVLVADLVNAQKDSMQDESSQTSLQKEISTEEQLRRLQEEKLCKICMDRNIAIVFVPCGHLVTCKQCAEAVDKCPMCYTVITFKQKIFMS
Chain of Dihydroorotate dehydrogenase (quinone), mitochondrial (Plasmodium falciparum (isolate 3D7)) (Q08210 whole entry, looked up): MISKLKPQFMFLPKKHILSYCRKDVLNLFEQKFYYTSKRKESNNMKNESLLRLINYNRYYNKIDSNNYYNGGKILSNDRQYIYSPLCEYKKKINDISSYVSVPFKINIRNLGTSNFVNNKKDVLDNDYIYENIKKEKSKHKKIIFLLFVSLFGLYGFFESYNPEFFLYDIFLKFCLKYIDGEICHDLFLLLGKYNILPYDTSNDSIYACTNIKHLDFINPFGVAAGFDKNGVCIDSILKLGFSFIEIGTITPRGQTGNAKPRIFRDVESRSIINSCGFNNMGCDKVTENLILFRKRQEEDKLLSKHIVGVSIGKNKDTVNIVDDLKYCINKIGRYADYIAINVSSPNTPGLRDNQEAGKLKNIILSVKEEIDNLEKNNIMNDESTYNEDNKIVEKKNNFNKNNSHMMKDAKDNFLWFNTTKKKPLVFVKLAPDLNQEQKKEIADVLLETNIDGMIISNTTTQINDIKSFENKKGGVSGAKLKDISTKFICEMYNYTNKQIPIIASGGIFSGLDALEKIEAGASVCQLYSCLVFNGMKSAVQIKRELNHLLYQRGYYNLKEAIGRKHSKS

Take `COc1cc(COC(C)=O)ccc1OC(C)=O`: the z-score in assay [1] was 1.97; in [2] it was 0.223; in assay [3], 1.5; in [4], -0.0098; in assay [5] it was -1.49; in assay [6], -0.367. Moreover, the z-score was 0.374 (inactive) in [7]; -0.219 in [8]; 0.528 in [9]; 0.339 (inactive) in [10]; 0.858 in assay [11]; -0.715 (inactive) in assay [12]. The z-score in assay [13] was 0.101 (inactive); in assay [15] it was 0.317 (inactive); in [16] it was -1.35 (inactive); in assay [17], 1.17 (inactive); in [18] it was 0.871 (inactive); in assay [19] it was 0.614. Besides, the composite z-score in [14] is -0.942 (inactive); in assay [20] it was -0.269.
For the molecule `COc1ccc(-c2cc3c(c(-c4ccc(Oc5ccccc5)cc4)n2)[Si](C(C)C)(C(C)C)OC3)cn1`, the z-score in [1] was -0.599; in assay [2], -0.377; in assay [3] it was 0.645; in assay [4], -1.19; in assay [5], -1.75; in assay [6], -1.43. The z-score in assay [7] is -0.47 (inactive); in [8] it was -0.845; in assay [9], -0.973; in [10], 1.07 (inactive); in assay [11], -1.05; in assay [12] it was 1.07 (inactive). In addition, the z-score in [13] was -0.29 (inactive); in assay [15], -0.0391 (inactive); in assay [16], 1.24 (inactive); in assay [17], -0.794 (inactive); in [18], -0.973 (inactive); in assay [19], -0.698. In addition, the composite z-score is 0.568 (inactive) in assay [14] and -0.0326 in assay [20].
Consider `O=C1C2C=CC(C(O)Cc3ccccc3)N(n3cnnc3)C2C(=O)N1Cc1ccccc1` (stereo not given), for which the z-score in assay [1] was -0.182; in assay [2] it was 0.549; in assay [3] it was -0.065; in [4] it was -0.304; in assay [5], -1.11; in assay [6] it was -0.532. The z-score in [7] is -0.533 (inactive); in assay [8], 0.395; in [9], 1.24; in assay [10] it was -1.29 (inactive); in assay [11], -0.957; in assay [12], 0.341 (inactive). Further, the z-score in assay [13] was -1.04 (inactive); in assay [15], -0.253 (inactive); in assay [16] it was 0.656 (inactive); in assay [17], -1.08 (inactive); in assay [18] it was -1.13 (inactive); in assay [19], -1.05. The results for the composite z-score in assay [14] and in assay [20] were 0.293 (inactive) and 0.0328, respectively.
As to `COc1ccccc1CN1C(=O)c2ccccc2[C@@H](C(=O)NC2CC2)[C@@H]1c1ccc(CO)cc1`, the z-score in assay [1] was 1.44; in assay [2], -0.348; in assay [3], 1.26; in [4] it was 0.467; in assay [5] it was -0.376; in [6] it was 2.33. In addition, the z-score in assay [7] is 0.171 (inactive); in [8], 0.371; in assay [9], -0.0698; in [10], 0.469 (inactive); in assay [11], 0.103; in assay [12], -0.561 (inactive). The z-score in assay [13] is 0.84 (inactive); in assay [15], -0.342 (inactive); in [16], 0.184 (inactive); in assay [17], 0.421 (inactive); in [18] it was 0.119 (inactive); in [19], 0.407. Further, the composite z-score was -0.245 (inactive) in [14] and -0.0085 in assay [20].
As for `CC(C)c1ccc(NN2C(C(O)c3ccc(B(O)O)cc3)C=CC3C(=O)N(c4ccccc4)C(=O)C32)cc1` (stereo not given), the z-score in assay [1] is -1.34; in [2] it was -0.386; in assay [3] it was -1.28; in [4] it was -0.571; in [5] it was -0.587; in assay [6], -1.75. For the same molecule, the z-score is -1.56 (inactive) in assay [7]; -0.894 in assay [8]; 0.00559 in assay [9]; -0.212 (inactive) in assay [10]; -1.18 in assay [11]; 0.278 (inactive) in assay [12]. Moreover, the z-score was -1.2 (inactive) in [13]; 1.12 (inactive) in [15]; 0.728 (inactive) in assay [16]; -0.329 (inactive) in assay [17]; -0.543 (inactive) in assay [18]; -0.948 in assay [19]. In addition, the values for the composite z-score in [14] and in [20] were -0.388 (inactive) and -0.119, respectively.
`CN(C)CCCC[C@@H]1NC(=O)[C@@H]2C[C@H](C(=O)NCCCCCCN)[C@H](c3cccc(OCCO)c3)N2C1=O`: the z-score was -0.481 in assay [1]; 1.24 in [2]; -1.21 in [3]; -0.304 in assay [4]; 0.294 in assay [5]; -1.3 in assay [6]. Moreover, the z-score in assay [7] is -0.735 (inactive); in assay [8], -0.17; in [9], 0.454; in assay [10] it was -0.511 (inactive); in assay [11] it was -0.06; in [12] it was -0.543 (inactive). Also, the z-score in assay [13] was 0.124 (inactive); in assay [15], 0.187 (inactive); in assay [16], -1.17 (inactive); in [17], -0.459 (inactive); in assay [18] it was -1 (inactive); in assay [19], -0.851. Moreover, the composite z-score was -0.981 (inactive) in assay [14] and 0.115 in assay [20].
As to `COc1ccc([Si](C)(C)[C@@H]2[C@@H](CC(=O)N3CCC[C@H]3CO)O[C@]3(C(=O)N(c4ccccc4)c4ccccc43)[C@H]2C)cc1`, the z-score was 1.61 in assay [1]; 0.93 in assay [2]; -0.259 in [3]; -0.011 in assay [4]; 0.17 in [5]; 1.29 in assay [6]. The z-score in assay [7] was -0.181 (inactive); in assay [8] it was -0.277; in [9], -0.544; in [10], 1.13 (inactive); in assay [11], 0.733; in assay [12], -1.39 (inactive). Also, the z-score is 0.315 (inactive) in [13]; -0.106 (inactive) in assay [15]; -1.2 (inactive) in [16]; 0.193 (inactive) in assay [17]; 0.258 (inactive) in [18]; 0.729 in assay [19]. Moreover, the results for the composite z-score in assay [14] and in assay [20] were -1.27 (inactive) and 0.217, respectively.
As for `O=C1C[C@@](C(=O)NCCN2CCOCC2)(c2ccc([N+](=O)[O-])cc2)[C@@H](c2ccc(CO)cc2)N1CC12CC3CC(CC(C3)C1)C2`, the z-score was -2.97 in assay [1]; 0.0433 in assay [2]; -3 in assay [3]; -3.83 in assay [4]; -4.23 in [5]; -2.04 in assay [6]. Moreover, the z-score was -0.907 (inactive) in assay [7]; -0.893 in assay [8]; -0.615 in [9]; -2.06 (inactive) in assay [10]; -2.48 in assay [11]; -11.2 (active) in assay [12]. Further, the z-score is -3.17 (inactive) in assay [13]; 0.733 (inactive) in assay [15]; 1.77 (inactive) in [16]; -0.924 (inactive) in [17]; -1.66 (inactive) in [18]; -3.82 in assay [19]. In addition, the composite z-score in assay [14] was -0.601 (inactive); in [20], -0.182.
As for `CN(C)CCCCCCNC(=O)[C@H]1C[C@H]2C(=O)N[C@@H](CCCCN)C(=O)N2[C@H]1c1cccc(OCCO)c1`, the z-score in assay [1] is -0.214; in assay [2] it was 0.414; in assay [3] it was -0.458; in assay [4], -0.371; in assay [5], -0.497; in assay [6] it was 0.272. Further, the z-score was 0.587 (inactive) in assay [7]; -0.636 in assay [8]; 0.358 in assay [9]; -0.0439 (inactive) in assay [10]; -0.0616 in [11]; -1.69 (inactive) in assay [12]. Besides, the z-score in assay [13] was -0.0889 (inactive); in assay [15], 0.0346 (inactive); in [16], -0.533 (inactive); in [17], 0.422 (inactive); in [18], -0.02 (inactive); in [19], -0.614. Moreover, the figures for the composite z-score in assay [14] and in assay [20] were -0.692 (inactive) and 2.02, respectively.
